Five compounds from PubChem BioAssay (NCI) can be followed below.

About 83,000 compounds went through this panel and 20% of them were active in at least one assay; those are over-represented in the sample as a whole.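 How to read the values: 0–100, growth inhibition (40 = 60% inhibited); 0, no net growth; -100 to 0, cell death (-40 = 40% of starting cells died; -100 = all dead).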 Values without a mark were called inactive. The calls were made as follows: active = growth percent below 10; inactive = the rest.

In the assay the test system is HL-60(TB) leukemia. In words: NCI-60 one-dose screen, 48 h (100 = growth as untreated, 0 = no growth, -100 = all killed). The note with it: 10 µM unless noted.
With `CSc1nc(N)c(N)c(N)n1`, the growth was 77.8%. The figure for `COc1cc2c(cc1OC)C(Cc1cc(OC)c(OC)cc1[N+](=O)[O-])=NCC2` is 63.1%; for `O=C(NNC(=O)c1ccc(-n2cc(-c3ccccc3)nn2)cc1)Nc1ccccc1` it is 95.4%. For `Nc1ncnc2c1c(-c1cccc(Cl)c1)nn2CC(=O)N1CCOCC1` the value was 101%; for `CC(C)C1C2=C(NCCN1C(=O)Cc1ccccc1)C(C)(C)N(Cc1ccccc1)C2=O` (stereo not given), 100%.
